Here are results for 1 molecule from PubChem BioAssay AID2284161 (EPA ToxCast).

Usually AC50 stands for the midpoint of the concentration-response curve, whichever way the signal moves.

The source made the active and inactive calls. Rule for the calls: active = hit-call score of the fitted dose curve at least 0.9, where 1 is the maximum; inactive = score below 0.9.

The assay deals with human Serotonin Receptor 5-HT6 Agonism, HTR6 (gene 3362) (UniProt P50406). As to the kind of experiment: ERF_FR_GPCR_hHTR6: Eurofins (ERF) G Protein-Coupled Receptor (GPCR) Radioligand Binding LeadHunter Assay for human Serotonin Receptor 5-HT6 Agonism. Here is the method: ERF_FR_GPCR_hHTR6 is a biochemical, single-readout assay that uses extracted gene-proteins in a cell-free assay. Measurements were taken 2 hour after chemical dosing in a 96-well plate. See 5-HT6 Human Serotonin GPCR Binding (Agonist Radioligand) Assay, Cerep.ERF_FR_GPCR_hHTR6 is an assay component calculated from the ERF_FR_GPCR_hHTR6 assay. It is designed to measure radioligand binding using a type of binding reporter as detected by scintillation counting with radiometry technology.Data from the assay component ERF_FR_GPCR_hHTR6 was analyzed at the assay endpoint, ERF_FR_GPCR_hHTR6, in the positive analysis fitting direction relative to DMSO as the negative control and baseline of activity. Using a type of binding reporter, gain-of-signal activity can be used to understand changes in binding as they relate to gene HTR6. To generalize the intended target to other relatable targets, this assay endpoint is annotated to the gpcr intended target family, where the subfamily is serotonin.
Chain of human Serotonin Receptor 5-HT6 Agonism, HTR6 (gene 3362) (P50406 whole entry, looked up): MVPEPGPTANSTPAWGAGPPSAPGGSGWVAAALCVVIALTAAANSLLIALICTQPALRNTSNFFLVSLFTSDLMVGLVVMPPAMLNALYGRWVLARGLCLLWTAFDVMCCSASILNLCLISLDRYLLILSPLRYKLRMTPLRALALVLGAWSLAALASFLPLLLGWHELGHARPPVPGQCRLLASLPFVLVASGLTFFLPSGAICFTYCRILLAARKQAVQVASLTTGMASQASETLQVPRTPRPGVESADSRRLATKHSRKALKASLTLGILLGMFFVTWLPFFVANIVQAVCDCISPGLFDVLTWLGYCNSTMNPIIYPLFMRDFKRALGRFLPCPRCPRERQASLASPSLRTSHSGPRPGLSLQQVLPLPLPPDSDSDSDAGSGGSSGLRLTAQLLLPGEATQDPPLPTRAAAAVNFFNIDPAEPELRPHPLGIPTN
Human cells are incubated for 120 minutes at 37 C with [3H]LSD ligand (2 nM) and serotonin as control inhibitor. Test Sample Requirements: Minimum for 1) Screen: 60 ul of 10 mM stock -OR- 1 mg (pre-weighed) for 10 uM final testing. 2) Dose Response: 90 ul of 10 mM stock -OR- 1 mg (pre-weighed) for a top concentration at 10 uM.
Consider `O=C(/C=C/c1ccc(O)cc1)CC(=O)/C=C/c1ccc(O)cc1`, for which the AC50 is 2700 nM (active).
